Holding throughout (test): NCI-60 one-dose screen, 48 h (100 = growth as untreated, 0 = no growth, -100 = all killed)
One assay deals with SR leukemia. Particulars: 10 µM unless noted.
The test system of another assay is RPMI-8226 leukemia. Particulars: 10 µM unless noted.
The subject of a further assay is OVCAR-8 ovarian. Particulars: 10 µM unless noted.
For another assay, the system named is OVCAR-5 ovarian. Particulars: 10 µM unless noted.
The next assay has as its system OVCAR-4 ovarian. As to conditions: 10 µM unless noted.
The next assay relates to SK-OV-3 ovarian. As to conditions: 10 µM unless noted.
The test system of another assay is IGROV1 ovarian. As to conditions: 10 µM unless noted.
Another assay relates to OVCAR-3 ovarian. As to conditions: 10 µM unless noted.
For the next assay, the system named is HS 578T breast. Particulars: 10 µM.
Another assay concerns NCI/ADR-RES ovarian. As to conditions: 10 µM unless noted.

The panel holds about 83,000 compounds, 20% with a hit somewhere; the sample as a whole holds those more often.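 Results are percent growth after 48 hours of single-concentration exposure. 100 means growth as in untreated cells, lower positive values show inhibition; negative values down to -100 show cell death.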 A number with no mark means an inactive call. Activity calls are given as the source filed them. Rule for the calls: active = growth percent below 10; inactive = the rest.

With `O=[N+]([O-])c1cc(Br)cc2c1[nH]c1ccc(Br)cc12`, the growth in the assay with SR leukemia was 77.2%; in the assay on RPMI-8226 leukemia, 78.2%; with OVCAR-8 ovarian, 57.7%; in the assay on OVCAR-5 ovarian, 80.4%; in the assay with OVCAR-4 ovarian, -26.5% (active); in the assay on SK-OV-3 ovarian, 34.5%. For the same compound, the growth in the assay on IGROV1 ovarian is 36.6%; with OVCAR-3 ovarian, 43.3%; in the assay on HS 578T breast, 65.4%; in the assay with NCI/ADR-RES ovarian it was 70.4%.

Regarding `COC(=O)[C@@H](OC)[C@@H]1Cc2cc3cc(OC4CC(OC5CC(O)C(O)C(C)O5)C(O)C(C)O4)c(C)c(O)c3c(O)c2C(=O)[C@H]1OC1CC(OC2CC(OC3CC(C)(O)C(O)C(C)O3)C(O)C(C)O2)C(O)C(C)O1` (stereo not given in full), the growth in the assay on SR leukemia was 4.74% (active); with RPMI-8226 leukemia, -17.5% (active); with OVCAR-8 ovarian it was 10.2%; with OVCAR-5 ovarian, 18.8%; in the assay on OVCAR-4 ovarian, 3.96% (active); with SK-OV-3 ovarian, 21%. In addition, the growth with IGROV1 ovarian is 28%; in the assay with OVCAR-3 ovarian it was 6.49% (active); with HS 578T breast, -10.5% (active); in the assay with NCI/ADR-RES ovarian it was 42.7%.

For the compound `Nc1c(C(=O)c2ccccc2)sc2nc(-c3cccs3)ccc12`, the growth with SR leukemia is 30.5%; in the assay on RPMI-8226 leukemia, 21.4%; in the assay with OVCAR-8 ovarian, 28.9%; in the assay on OVCAR-5 ovarian, 66.9%; in the assay on OVCAR-4 ovarian it was 57.3%; with SK-OV-3 ovarian, 35.4%. Also, the growth was 46.5% with IGROV1 ovarian, 9.4% (active) with OVCAR-3 ovarian, 34.3% with HS 578T breast and 3.97% (active) in the assay on NCI/ADR-RES ovarian.

Regarding `COc1cc2c3c(c1)nc(C)n3CCC2`, the growth in the assay with SR leukemia is 101%; in the assay on RPMI-8226 leukemia, 105%; in the assay on OVCAR-8 ovarian, 96.4%; in the assay on OVCAR-5 ovarian, 102%; in the assay with OVCAR-4 ovarian, 96%; in the assay with SK-OV-3 ovarian it was 90.8%. For the same compound, the growth in the assay on IGROV1 ovarian was 109%; in the assay on OVCAR-3 ovarian, 109%; in the assay with HS 578T breast, 105%; with NCI/ADR-RES ovarian it was 103%.

With `COc1ccc(-c2nocc2-c2cc(OC)c(OC)c(OC)c2)cc1`, the growth is 23.6% with SR leukemia; 30.7% in the assay on RPMI-8226 leukemia; 28.4% in the assay with OVCAR-8 ovarian; 51% in the assay on OVCAR-5 ovarian; 45.7% with OVCAR-4 ovarian; 22.5% in the assay on SK-OV-3 ovarian. The growth in the assay with IGROV1 ovarian is 46.6%; with OVCAR-3 ovarian, -10.9% (active); with HS 578T breast, 27.4%; with NCI/ADR-RES ovarian it was -19.5% (active).

For the compound `O=C(CNc1nc(-c2ccc(Cl)cc2)cs1)Nc1ccc(-c2nc3ccccc3s2)cc1`, the growth in the assay on SR leukemia was 89.7%; in the assay on RPMI-8226 leukemia, 87.4%; in the assay on OVCAR-8 ovarian, 98%; in the assay with OVCAR-5 ovarian it was 90.4%; in the assay on OVCAR-4 ovarian, 70.5%; in the assay with SK-OV-3 ovarian, 95%. Also, the growth was 59.1% with IGROV1 ovarian, 94% in the assay on OVCAR-3 ovarian, 91.3% in the assay on HS 578T breast and 94.2% in the assay with NCI/ADR-RES ovarian.

`COc1ccc(C(=O)c2cc(OC)c(OC)c(OC)c2)cc1/C=C/C(=O)c1ccc(F)cc1`: the growth in the assay with SR leukemia was 3.26% (active); with RPMI-8226 leukemia, 23.3%; with OVCAR-8 ovarian, 53.3%; in the assay on OVCAR-5 ovarian it was 1.82% (active); with OVCAR-4 ovarian, 77.8%; in the assay on SK-OV-3 ovarian it was 93.5%. Also, the growth with IGROV1 ovarian was 91.7%; in the assay with OVCAR-3 ovarian it was 61.4%; with HS 578T breast it was 98%; in the assay with NCI/ADR-RES ovarian it was 31.1%.

Consider `CN1CCN(c2nc(NCCNc3ccnc4cc(Cl)ccc34)c3ccccc3n2)CC1`, for which the growth in the assay on SR leukemia is -23.4% (active); with RPMI-8226 leukemia it was 3.82% (active); with OVCAR-8 ovarian, 12.4%; in the assay on OVCAR-5 ovarian, 59.9%; in the assay with OVCAR-4 ovarian, -0.851% (active); in the assay with SK-OV-3 ovarian, 44.6%. The growth with IGROV1 ovarian is 30.2%; in the assay with OVCAR-3 ovarian, 17.4%; in the assay with HS 578T breast it was 28.2%; in the assay on NCI/ADR-RES ovarian it was 85.5%.

Take `CCN(CCN(C)C)C(=O)CNCc1cc(C(N)=O)ccn1`: the growth in the assay on SR leukemia is 93%; in the assay on RPMI-8226 leukemia, 96.1%; with OVCAR-8 ovarian it was 89.9%; with OVCAR-5 ovarian, 101%; in the assay with OVCAR-4 ovarian, 109%; in the assay on SK-OV-3 ovarian, 96.4%. For the same compound, the growth was 109% in the assay on IGROV1 ovarian, 119% in the assay with OVCAR-3 ovarian, 108% with HS 578T breast and 104% with NCI/ADR-RES ovarian.

Take `CCN1CCN(Cc2ccc(NC(=O)Nc3nc(-c4cc(OC)c(OC)c(OC)c4)cs3)cc2C(F)(F)F)CC1`: the growth with SR leukemia is -32.6% (active); with RPMI-8226 leukemia it was -26% (active); in the assay with OVCAR-8 ovarian it was 14.1%; in the assay with OVCAR-5 ovarian it was 71.3%; in the assay with OVCAR-4 ovarian it was 14.1%; in the assay with SK-OV-3 ovarian it was 36.1%. Also, the growth in the assay on IGROV1 ovarian is 49.5%; with OVCAR-3 ovarian, 22.8%; in the assay on HS 578T breast it was 40%; in the assay with NCI/ADR-RES ovarian, -6.84% (active).

Take `NS(=O)(=O)c1ccc(CCN2C(=O)/C(=C\c3ccc(Cl)cc3)C=C2c2ccc3ccccc3c2)cc1`: the growth in the assay with SR leukemia was 83.3%; in the assay with RPMI-8226 leukemia it was 89.6%; in the assay on OVCAR-8 ovarian, 83.7%; in the assay on OVCAR-5 ovarian, 89.5%; in the assay with OVCAR-4 ovarian it was 95.3%; in the assay on SK-OV-3 ovarian, 84%. The growth is 94.2% in the assay with IGROV1 ovarian, 104% with OVCAR-3 ovarian, 101% with HS 578T breast and 95.3% with NCI/ADR-RES ovarian.

As for `CC1(C=O)NC(=O)NC1=O` (stereo not given), the growth with SR leukemia is 96.6%; in the assay with RPMI-8226 leukemia it was 109%; in the assay with OVCAR-8 ovarian, 94.9%; in the assay on OVCAR-5 ovarian, 101%; with OVCAR-4 ovarian it was 110%; in the assay on SK-OV-3 ovarian it was 81.9%. Also, the growth in the assay with IGROV1 ovarian was 111%; in the assay with OVCAR-3 ovarian, 115%; in the assay on HS 578T breast, 104%; in the assay with NCI/ADR-RES ovarian it was 107%.

Consider `CCc1nc2cc(/C=C/C(=O)NO)ccc2c(=O)n1CCc1ccc(F)cc1`, for which the growth is 10.7% with SR leukemia; 6.42% (active) in the assay with RPMI-8226 leukemia; 5.85% (active) in the assay with OVCAR-8 ovarian; 25.7% in the assay with OVCAR-5 ovarian; 25.4% in the assay with OVCAR-4 ovarian; -16.3% (active) in the assay with SK-OV-3 ovarian. Besides, the growth in the assay with IGROV1 ovarian is 28%; with OVCAR-3 ovarian it was -13.5% (active); in the assay with HS 578T breast, 52.6%; with NCI/ADR-RES ovarian it was 4.25% (active).

As to `COC(=O)C1=C(C(=O)OC)C23C=C(C)C1C2=C(C)C1(CC1)[C@@](C)(O)C3=O` (stereo not given in full), the growth in the assay on SR leukemia was 66.6%; with RPMI-8226 leukemia it was 92.3%; in the assay on OVCAR-8 ovarian, 12.7%; with OVCAR-5 ovarian, -3.58% (active); with OVCAR-4 ovarian, 1.65% (active); in the assay with SK-OV-3 ovarian, -21.6% (active). Further, the growth is 3.08% (active) in the assay with IGROV1 ovarian, -2.36% (active) in the assay with OVCAR-3 ovarian, 23.2% in the assay on HS 578T breast and -3.49% (active) in the assay with NCI/ADR-RES ovarian.

The values above are taken from PubChem BioAssay (NCI).
